Bioassay records (PubChem)
PI5P4K alpha inh: inhibitors of human PI5P4K alpha; P48426; PI5P4Kalpha enzyme, ADP-Glo luminescence, 60 min; stronger effect = lower value; max response, %; hit rate 1.2% among 330,000; AID 652105; active = max response of -50% or lower; inconclusive = between -30% and -50%; inactive = -30% or higher; also: value at the top dose of about 77 µM
Target sequence (P48426 whole entry, looked up): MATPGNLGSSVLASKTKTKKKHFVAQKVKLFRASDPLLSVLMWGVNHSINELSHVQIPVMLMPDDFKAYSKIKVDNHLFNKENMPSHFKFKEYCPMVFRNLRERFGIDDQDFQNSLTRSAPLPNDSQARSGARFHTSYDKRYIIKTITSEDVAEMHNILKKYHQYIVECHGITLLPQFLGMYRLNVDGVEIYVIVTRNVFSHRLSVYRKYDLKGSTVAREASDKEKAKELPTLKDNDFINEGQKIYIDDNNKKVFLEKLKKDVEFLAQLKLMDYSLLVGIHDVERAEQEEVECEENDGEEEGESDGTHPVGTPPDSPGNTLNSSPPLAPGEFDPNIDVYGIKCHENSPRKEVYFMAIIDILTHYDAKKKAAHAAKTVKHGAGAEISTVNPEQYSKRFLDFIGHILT
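Single end-point luminescence (ADP-Glo) quantified ADP from PI5P4Kalpha turnover; ATP 5 microM final, 1 h at RT, 0.1% CHAPS and 0.28 mM EGTA in HEPES pH 7.4.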
G9a block: G9a (human) methyltransferase inhibition; Q96KQ7; G9a H3K9 monomethylation, AlphaScreen, 2 h; Potency, µM (titrated, usually from 102 µM), most hits filed as inhibitors; hit rate 8.8% among 350,000; AID 504332; also: nearly all actives have a fitted effect of over 75% in size
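Quantitative HTS format: methyltransferase activity on a biotin-tagged H3K9 peptide is measured by AlphaScreen, using a rabbit anti-monomethyl-H3K9 antibody with streptavidin donor and anti-IgG acceptor beads. Final levels are 20 nM enzyme, 500 nM peptide, 20 uM SAM; 2 h RT.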
PLK1 PBD block: blocks phosphopeptide binding to human PLK1 polo-box domain. Potency, µM, actives largely listed as inhibitors. hit rate 2.8% among 360,000. AID 720504. Plk1 PBD binding of FITC phosphopeptide, fluorescence polarization; also: series mostly up to about 57 µM; nearly all actives have a fitted effect of over 65% in size
HP1b binding inh: HP1-beta chromodomain-methylated histone interaction inhibition; Potency, µM (titrated, usually from 114 µM), usual class: inhibitors; hit rate 0.56% among 390,000; AlphaScreen HP1-beta / biotin-H3K9me3 peptide binding; also: nearly all actives have a fitted effect of over 70% in size
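HP1-beta protein (50 nM final) preincubated 30 min at room temperature with biotinylated H3(1-18)K9me3 peptide (50 nM) in PBS pH 7.4, 0.01% Tween-20, then compound added for 30 min. AlphaScreen streptavidin donor/nickel chelate acceptor beads (10 ug/mL final), 30 min dark, luminescence read.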
BAZ2B block: BAZ2B (human) inhibition; Q9UIF8; AlphaScreen BAZ2B-H3K14Ac peptide displacement; Potency, µM (series often up to 114 µM), actives largely listed as inhibitors; hit rate 4.4% among 360,000; also: nearly all actives have a fitted effect of over 60% in size
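In this displacement format the biotinylated H3(5-23) peptide acetylated at Lys14 serves as ligand at 50 nM, with BAZ2B at 50 nM in PBS pH 7.4 containing 0.01% Tween-20. Donor and acceptor beads are 10 ug/mL final.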
JMJD2A Tudor inh: JMJD2A Tudor domain (human) inhibition. AlphaScreen JMJD2A-Tudor / H3K4me3 peptide binding. Potency, µM (top dose mostly 114 µM), most hits filed as inhibitors. hit rate 4.4% among 390,000. AID 504339; also: nearly all actives have a fitted effect of over 50% in size
A number is an active result; 0 = inactive; ? = inconclusive; - = no result shown; ! = a repeat was not active; [ ] = remark or other dose. In the library only some 12% were active in any assay of this set; here they are far more common. Unless noted, calls follow the shape of the dose curve; as a rule, active = well fitted curve in the direction sought with a large enough effect; inconclusive = small, poorly fitted or top-dose-only effect, or another doubt; inactive = no such curve, though single readings can be large; an effect the other way counts as inactive or inconclusive.

SMILES	PI5P4K alpha inh	G9a block	PLK1 PBD block	HP1b binding inh	BAZ2B block	JMJD2A Tudor inh
Cc1ccc2c(=O)cc(C(=O)Nc3ccc(S(=O)(=O)N4CCC(C)CC4)cc3)oc2c1C	-	0	-	0	0	0
COc1ccc(NC(C)=[N+](C)CCNS(=O)(=O)c2ccc(Cl)cc2)cc1	0	?	0	?	56µM	25µM
COC(=O)c1c(NC(=O)C(C)Oc2ccc(Cl)cc2Cl)sc2c1CCCC2 (configuration not stated)	-	3.5µM	-	0	0	0
COc1ccc(OC)c(-c2nc(C(=O)NCCCN3CCOCC3)cc3c2[nH]c2ccccc23)c1	0	0[12.7 µM]	0	0	50µM	?
Cc1c(C(=O)N(C)c2cccc(C(F)(F)F)c2)sc2nc3n(c(=O)c12)CCCCC3	-	14.1µM	-	0	31.6µM	?
CCOc1ccc(NC(=O)c2sc3nc4c(c(-c5ccc(OC)cc5)c3c2N)C(=O)CC(C)(C)C4)cc1	-	0	-	0	0	0
O=C(CCS(=O)(=O)c1cccc2nsnc12)NCc1ccccc1Cl	0	?	0	0	0	0
CN(Cc1ccccc1)S(=O)(=O)c1ccc(Cl)c(C(=O)OCC(=O)NC2CCS(=O)(=O)C2)c1 (configuration not stated)	0	-	0	0	-	0
COc1ccccc1CC(NC(C)=O)C(=O)NC1CCN(C(=O)c2ccc(C)cc2)CC1 (configuration not stated)	0	0	0	0	0	0
O=C1C(=O)c2ccccc2C(O)=C1c1cccc([N+](=O)[O-])c1	?	56µM	27µM	?	?	0
COc1ccc(/C=C2\N=C(C)OC2=O)cc1OC	0	35.5µM	0	0	0	0
O=C1C2CC=C(Cl)CC2C(=O)N1CCCCCCN1C(=O)C2CC=C(Cl)CC2C1=O (configuration not stated)	-	11µM	?	?	45µM	45µM
COc1ccccc1/C=C/C=N/n1c(-c2n[nH]c3c2CCC3)n[nH]c1=S	?	1.4µM	?	?	0	35µM
Clc1ccc(-c2c(C3=NCCCN3)nnn2-c2ccc(Cl)cc2)cc1	0	0[0.501 µM]	0	0	0	0
CC(=O)Nc1ccc(N2C(=O)CSC2c2ccc([N+](=O)[O-])cc2)cc1 (configuration not stated)	0	0	0	0	0	0
COc1cc(OC)c(-c2nn3c(-c4cc(C)[nH]n4)nnc3s2)cc1OC	-	-	-	0	-	0
COCCNC(=S)N(CCc1c(C)[nH]c2ccc(OC)cc12)Cc1ccco1	0	50.1µM	0	?	?	?
COc1ccccc1S(=O)(=O)Cc1ccc(C(=O)NCCN2CCCCCC2)o1	0	50.1µM	?	0	0	0
O=C1C(Cl)=C(NCCCN2CCOCC2)C(=O)c2ccccc21	0	-	0	0	-	?
Cc1c(C(=O)NN)sc(-c2ccccc2)c1C#N	0	0	0	0	-	0
Cc1ccc(-c2nnc(Nc3ccc(Br)cc3)c3ccccc23)cc1S(=O)(=O)N1CCCCC1	-	0	-	0	0	0
CCC(=NNc1ccc([N+](=O)[O-])cc1[N+](=O)[O-])c1ccccc1	0	-	0	-	-	-
O=C(ON=C1CCN(S(=O)(=O)c2ccccc2)CC1)c1ccc(F)cc1	-	0	0	0	0	0
O=C(N/N=C/c1ccc(OCc2ccc(F)cc2)cc1)c1ccccc1	0	0	0	0	0	0
CN(C)c1ccc(/C=N/Nc2nncc3ccccc23)cc1	0	28.2µM	0	0	0	0
SMILES	PI5P4K alpha inh	G9a block	PLK1 PBD block	HP1b binding inh	BAZ2B block	JMJD2A Tudor inh
C=CCN1C(=O)C(CC(=O)O)SC1=Nc1ccc(N=Nc2ccccc2)cc1 (configuration not stated)	0	40µM	0	0	40µM	?
CCOC(=O)C(Cc1ccccc1)NC(=O)CCc1nnc2ccc(N3CCCC3)nn12 (configuration not stated)	0	0	24µM	0	0	?
CCC1Nc2ncnc(N3CCOCC3)c2N(Cc2ccc(OC)cc2)C1=O (configuration not stated)	0	-	27µM	0	-	56µM
Cc1cc(C)nc(NS(=O)(=O)c2ccc(NC(=O)COc3ccccc3F)cc2)n1	0	0[12.7 µM]	0	0	0	0
Cc1cc(C)c(S(=O)(=O)N2CCN(C(=O)c3ccc(-n4cncn4)c([N+](=O)[O-])c3)CC2)c(C)c1	0	?	0	0	0	0
CCOc1ccc(C2C(C(=O)Nc3ccccc3)=C(C)Nc3nc(SCc4cccc(OC)c4)nn32)cc1 (configuration not stated)	-	0	-	0	0	0
COc1ccc(C2NS(=O)(=O)OCC2C)cc1 (configuration not stated)	0	0	0	0	0	0
